Bioassay records from PubChem BioAssay.
Shown are actives, neighbours in structure and some others; about 12% of the full set was active somewhere.
Pf growth 96h – P. falciparum growth inhibition at 96 hour, primary screen for plastid delayed-death inhibitors. P. falciparum luciferase reporter growth, 96 h. Potency, µM (top dose mostly 28.7 µM), actives largely listed as inhibitors. actives 6.9% (n = 320,000)
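Parasite growth measured via integrated firefly luciferase reporter in P. falciparum. Infected erythrocytes at 2% hematocrit, 0.05% parasitemia final were treated 96 hours at 37 C under 5% CO2, and luminescence was read.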
Pf growth 48h – P. falciparum growth inhibition at 48 hours (one generation); P. falciparum luciferase growth in erythrocytes, 48 h; Potency, µM (titrated, usually from 28.7 µM), most hits filed as inhibitors; actives 5.9% (n = 310,000); AID 504832
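Compounds are pin-transferred into medium, infected erythrocytes (2% hematocrit, 0.1% parasitemia final) are added, and plates sit one parasite generation at 37 C in 5% CO2. Detection reagent is then added and luminescence measured.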
SARS PLpro yeast – inhibitors of SARS-CoV papain-like protease in yeast; actives 0.19% (n = 330,000); S. cerevisiae expressing SARS-CoV PLpro, growth rescue; Potency, µM (top dose mostly 32.9 µM), usual class: activators; AID 485353; calls by dose curve; note: nearly all actives have a fitted effect of over 55% in size
Sm TGR inh – blocks Schistosoma mansoni thioredoxin glutathione reductase; actives 3% (n = 360,000); Q962Y6; Potency, µM (highest dose often 114 µM), actives largely listed as inhibitors; purified TGR, DTNB reduction, TNB absorbance 405 nm; note: nearly all actives have a fitted effect of over 60% in size
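Kinetic colorimetric format: TGR-catalysed, NADPH-driven DTNB reduction monitored via TNB absorbance. Enzyme dispensed at 20 nM; compound exposure 15 min at room temperature before reaction start.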
Large screens that a line does not name were inactive; ! = repeats disagree. Unless noted, calls come from the whole dose curve; as a rule, active = well fitted curve in the direction sought with a large enough effect; inconclusive = small, poorly fitted or top-dose-only effect, or another doubt; inactive = no such curve, though single readings can be large; an effect the other way counts as inactive or inconclusive.

Cc1ccc(C(=O)NCc2ccc3c(c2)OCO3)cc1C	none (no result: Pf growth 48h)
Cc1ccc(CN2C3CCCC2CC(NC(=S)NCc2ccccc2)C3)cc1 (configuration not stated)	Pf growth 48h 12µM
CCc1ccccc1NC(=S)NC1CC2CCC(C1)N2Cc1ccc(F)cc1 (configuration not stated)	Pf growth 48h 7.4µM (no result: Sm TGR inh)
Cc1noc(/C=C/c2ccco2)c1S(=O)(=O)N1CCC(C(=O)N(C)Cc2ccccc2)CC1	Pf growth 48h 1.85µM, Sm TGR inh 12.6µM
COC(=O)c1ccc(NC(=O)CC2C(=O)N(c3ccccc3)C(=O)N2Cc2ccc(F)cc2)cc1 (configuration not stated)	none (no result: Pf growth 96h, Pf growth 48h, SARS PLpro yeast)
COc1ccc(C)cc1S(=O)(=O)N1c2ccc(C)cc2C2CN(C)CCC21 (configuration not stated)	Pf growth 96h 10.4µM, Pf growth 48h inconclusive
O=C(/C=C/c1ccco1)Nc1ccccc1C(=O)O	Pf growth 96h inconclusive, Sm TGR inh 18µM
O=C1[C@@H]2Cc3c([nH]c4ccccc34)C(c3cccc([N+](=O)[O-])c3)N2C(=O)CN1C1CCN(Cc2ccccc2)CC1 (some centres not stated)	Pf growth 96h 15µM, Pf growth 48h 9.3µM
NC1=C(O)C(=O)C(c2ccccc2)O1 (configuration not stated)	Sm TGR inh inconclusive
CN1/C(=C\C(=O)Nc2ccc(F)cc2)C(C)(C)c2ccccc21	Pf growth 96h inconclusive, Pf growth 48h 5.22µM
Cc1ccc(NC(=O)c2cccc(-n3cnnn3)c2)cc1Cl	Pf growth 96h inconclusive, Pf growth 48h 9.28µM
CC(=O)c1ccc(NC(=S)Nc2cccc(S(=O)(=O)Nc3c(C)n(C)n(-c4ccccc4)c3=O)c2)cc1	Sm TGR inh 14µM
CCc1nc(CNC(=O)C2CCC(=O)N(Cc3cccc(OC)c3)C2)no1 (configuration not stated)	none
C=CCN=c1scc(-c2ccc3c(c2)NC(=O)CO3)n1/N=C(\C)c1ccccn1	Pf growth 96h inconclusive, Pf growth 48h inconclusive, Sm TGR inh 35µM
CCn1c(=O)cc(OCC(=O)NCc2ccccc2Cl)c2ccccc21	none (no result: Pf growth 96h, Pf growth 48h, SARS PLpro yeast)
COc1ccc(S(=O)(=O)N2CCN(C(=S)NC3CCCCC3)CC2)cc1	Pf growth 48h 0.928µM
CCN(Cc1ccccc1)C(=O)c1ccc(N(C)S(=O)(=O)c2ccc(C)cc2)cc1	Pf growth 96h inconclusive, Pf growth 48h 15µM
CCOC(=O)c1ccc(NC2SC(=O)N(Cc3cccc(C(=O)O)c3)C2=O)cc1 (configuration not stated)	none (no result: Pf growth 96h, Pf growth 48h, SARS PLpro yeast)
CC(C)n1cc(/C=C2/NC(=O)N(c3cccc(Cl)c3)C2=O)c2ccccc21	Pf growth 96h 9.3µM, Pf growth 48h 8.3µM
Cc1ccc(Oc2ccc(Cl)cc2NC(=O)c2ccc(F)cc2F)cc1	Pf growth 96h 10.4µM, Pf growth 48h 5.22µM
Cc1cnc(NC(=O)c2cc(S(=O)(=O)N(C)C)ccc2N2CCCC2)s1	none (no result: Pf growth 96h, Pf growth 48h, Sm TGR inh)
O=C(O)CC1=C(c2ccc(F)cc2)CCC1=O	Pf growth 96h 6.6µM
CCc1ccc(NC(=O)c2ccc3c(O)c(S(=O)(=O)c4ccccc4)c(=O)[nH]c3c2)cc1	none (no result: Pf growth 96h, Pf growth 48h, SARS PLpro yeast)
O=C(Cc1ccc(S(=O)(=O)N2CCOCC2)s1)Nc1nc2c(s1)CCCC2	Pf growth 96h 9.28µM, Pf growth 48h inconclusive, Sm TGR inh inconclusive
Cc1ccc(NC(=S)N(CCN2CCOCC2)Cc2ccccc2F)cc1Cl	Pf growth 96h inconclusive, Pf growth 48h 11.7µM
CCCCNc1nnc(SCC(=O)c2c(N)n(CCC)c(=O)[nH]c2=O)s1	Pf growth 96h 9.3µM, Pf growth 48h 12µM
COc1ccc2c(CSc3nnc(-c4cccnc4)n3-c3ccccc3F)cc(=O)oc2c1	Pf growth 96h 6.6µM, Pf growth 48h inconclusive
O=C(/C=C/c1ccco1)Nc1cc(Cl)ccc1C(=O)O	Pf growth 48h inconclusive, Sm TGR inh inconclusive
Oc1ccc(Cl)cc1C1=NNC(c2ccc(Cl)cc2)C1 (configuration not stated)	Pf growth 96h inconclusive, Pf growth 48h inconclusive, Sm TGR inh inconclusive
Cc1ccc2c(c1)CC(C)N2S(=O)(=O)c1nnc(NC(=O)c2ccccc2F)s1 (configuration not stated)	none (no result: Pf growth 96h, Pf growth 48h, SARS PLpro yeast)
COc1cccc(CNC(=O)CCNS(=O)(=O)c2cccs2)c1	Pf growth 96h 1.2µM
COC(=O)c1c(N)sc(C(=O)N2CCOCC2)c1C	Pf growth 96h inconclusive
Cc1ccc(CNC(=S)NC2CCC(C(C)(C)C)CC2)cc1 (configuration not stated)	Pf growth 96h 12µM, Pf growth 48h 9.3µM
Cc1ccc(CN(C)C(=O)c2ccccc2Oc2ccccc2)o1	Pf growth 96h inconclusive, Pf growth 48h inconclusive, Sm TGR inh 7.9µM
C=CCn1c(O)c(CN2CCOCC2)c(C)c(C#N)c1=O	Pf growth 96h inconclusive, Sm TGR inh 40µM
CC1(CCc2ccc3c(c2)OCO3)NCCc2c1[nH]c1ccccc21 (configuration not stated)	Pf growth 96h inconclusive, Pf growth 48h 10.4µM
Cc1cc(C)cc(OCC(=O)OCC(=O)N(CC(C)C)c2c(N)n(Cc3ccccc3)c(=O)[nH]c2=O)c1	none
Cc1cc(C2=NNC(=NC3CC3)SC2)c(C)n1-c1c(C)n(C)n(-c2ccccc2)c1=O	none
CCOC(=O)c1cnc2c(c(C)nn2C)c1Oc1ccc(Cl)cc1	Pf growth 96h 1.47µM, Pf growth 48h inconclusive
COc1ccc(Cl)cc1NC(=O)CN(C)CC(=O)Nc1ccc(Br)cc1	none
Cc1ccc(CNC(=O)c2ccc(CN3CC(=O)N4CCCCC4C3=O)cc2)cc1 (configuration not stated)	none (no result: Pf growth 96h, Pf growth 48h, SARS PLpro yeast)
NCC(O)c1cc(O)c(O)cc1F (configuration not stated)	Pf growth 96h inconclusive, Pf growth 48h inconclusive, Sm TGR inh 44.7µM (no result: SARS PLpro yeast)
Cc1ccc(-n2nc3cc(C)c(NC(=O)COc4ccccc4)cc3n2)cc1	none (no result: Pf growth 96h, Pf growth 48h, SARS PLpro yeast)
CCN1C(=O)C(NC(C)=O)c2cc(OC)ccc21 (configuration not stated)	none
COC(=O)c1ccc(N=NN2CCOCC2)cc1	SARS PLpro yeast inconclusive
C=CCc1cccc(C=Nc2c[nH]c(=O)[nH]c2=O)c1O	none
Cc1[nH]nc2c1C(c1ccc(-c3ccccc3C#N)o1)C(C#N)=C(N)O2 (configuration not stated)	Sm TGR inh 12.6µM (no result: Pf growth 96h)
O=C(NCc1ccccc1Cl)c1c2c(nc3ccccc13)C(=O)N(C1CCCCC1)C2	none (no result: Pf growth 96h, Pf growth 48h, SARS PLpro yeast)
COc1cc(C(C)=O)ccc1OCC(=O)c1cc(C)n(C2CC2)c1C	Pf growth 96h 11.7µM, Pf growth 48h inconclusive
O=[N+]([O-])c1ccc(Cl)c(NC2=NCCCCC2)c1	Pf growth 96h 9.3µM, Pf growth 48h inconclusive
COc1ccc(C)cc1NC(=O)C(C)N(c1ccc(C)cc1)S(C)(=O)=O (configuration not stated)	Pf growth 48h inconclusive
O=S(=O)(c1ccccc1)c1nc(-c2ccc(F)cc2)oc1N1CCCCCC1	none (no result: Pf growth 96h, Pf growth 48h, SARS PLpro yeast)
CCOC(=O)c1ccc(Nc2nnc(C(C)(C)C)c(=O)[nH]2)cc1	Pf growth 96h inconclusive, Pf growth 48h 5.2µM
O=C(C1=C[C@@H](c2ccc(Br)cc2)C[C@@H](OCCCCO)O1)N1CCN(Cc2ccc3c(c2)OCO3)CC1	Pf growth 96h 4.15µM, Pf growth 48h 4.15µM
CC1Cc2cc(S(=O)(=O)CCC(=O)NCc3ccco3)ccc2N1C(=O)C1CC1 (configuration not stated)	Pf growth 96h inconclusive, Sm TGR inh 40µM
